TRPML1 blocker – blocks the human TRPML1 channel. TRPML1-inducible cells, Ca2+ dye fluorescence, FDSS; stronger effect = lower value; inhibition of EC80 agonist-evoked calcium signal. activity change, negative = inhibition, % (no concentration beside the values). hit rate 0.02% among 390,000; in the data active means activity change below about -50%; inconclusive means between about -30% and that limit;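 further: stimulus is agonist 54-4 at its EC80 concentration; on the % scale 0 is the no-effect control and ±100 the full control effect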
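Tet-induced TRPML1-DL cells loaded with Ca8 no-wash calcium dye were read kinetically on FDSS. Compound addition was followed by EC80 agonist 54-4 (4 uM final); inhibition was read over 110 s.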
GLP1R cytotox – cytotoxicity in counter-screen for GLP-1R inverse agonists; HEK293 cAMP-luciferase reporter cells, luminescence, 24 h; Potency, µM (series often up to 38.3 µM), inactives show top-dose activity change, negative = inhibition, hits mostly inhibitors; hit rate 0.13% among 410,000;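 further: loss of luciferase light is scored as toxicity; potency means the concentration at half of the fitted maximal effect; on the % scale 0 is the no-effect control and ±100 the full control effect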
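Seeding density was 200 cells/uL; after overnight-length (12 h) culture, 23 nL compounds went on for 24 h at 37 °C. Readout used a luciferase detection reagent, luminescence taken after 12 min at room temperature.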
PTHR1 agonist – activates the human parathyroid hormone receptor PTHR1; HEK293 GP2 PTHR1 cells, GloSensor cAMP luminescence, 1 h; hit rate 0.075% among 410,000; Potency, µM (titrated, usually from 115 µM), for inactives: at the highest dose activation, hits mostly activators; Q03431; AID 743266; further: potency means the concentration at half of the fitted maximal effect; nearly all actives have a fitted effect of over 55% in size
Target sequence (Q03431 whole entry, looked up): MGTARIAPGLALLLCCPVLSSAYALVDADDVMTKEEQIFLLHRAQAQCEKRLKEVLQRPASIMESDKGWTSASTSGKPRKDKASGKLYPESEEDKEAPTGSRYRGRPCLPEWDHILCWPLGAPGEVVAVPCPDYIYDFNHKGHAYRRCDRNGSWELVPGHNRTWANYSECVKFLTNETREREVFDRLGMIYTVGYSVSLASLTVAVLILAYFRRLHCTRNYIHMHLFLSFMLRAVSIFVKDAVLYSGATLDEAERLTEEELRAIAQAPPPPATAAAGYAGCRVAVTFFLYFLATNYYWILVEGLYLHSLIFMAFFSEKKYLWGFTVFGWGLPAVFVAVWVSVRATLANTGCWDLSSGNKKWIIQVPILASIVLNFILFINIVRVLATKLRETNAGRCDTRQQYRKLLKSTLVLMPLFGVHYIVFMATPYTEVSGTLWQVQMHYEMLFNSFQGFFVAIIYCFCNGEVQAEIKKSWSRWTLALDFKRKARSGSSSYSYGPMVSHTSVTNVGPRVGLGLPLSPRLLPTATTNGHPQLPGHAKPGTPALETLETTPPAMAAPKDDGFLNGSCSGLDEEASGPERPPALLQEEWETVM
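HEK-293-derived GP2 cells expressing PTHR1 and a GloSensor cAMP reporter, 3,000/well, plated overnight, given luciferin plus IBMX (each 0.5 mM as added) for 1 h at 37 °C, then compound for 1 h at 37 °C. Luminescence was read after 15 min at room temperature.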
TRHR ag – TRH receptor (human) agonism. TRHR cells, calcium flux fluo-8, FDSS agonist mode. hit rate 0.18% among 360,000. activation, % at 2 µM. P34981; in the data active means activation above about 30%; further: 0% is about no effect
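In this calcium-flux screen, cells bearing human TRHR are dye-loaded with fluo-8, baselined for 10 cycles, then exposed to library compounds; positive kinetic calcium responses during the agonist phase mark hits, with TRH as control.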
TRHR enhancer – TRH receptor (human) allosteric enhancement; P34981; TRHR cells, fluo-8 calcium fluorescence, EC20 TRH enhancement; enhancement, % at 2 µM; hit rate 0.66% among 360,000; AID 493056; in the data active means enhancement above about 30%; further: 0% is about no effect
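Enhancer read-out: after compound pinning and an initial kinetic agonist-mode read, an EC20 of TRH (10 nM final) was injected and fluo-8 calcium signal (Ex 480/Em 530) followed at 1 s/cycle for 100 cycles in TRHR-expressing cells.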
TRPML1 agonist – activates the human TRPML1 channel. hit rate 0.12% among 410,000. Q9GZU1. activation, % (concentration not given with the values). AID 624414. TRPML1-expressing cells, Ca2+ dye fluorescence, FDSS; in the data active means activation above about 50%; inconclusive means mostly about 30% to 49%; further: 0% is about no effect
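Cells: TRPML1-DL, 1X Tet inducer, ~16 h at 37 degrees C/5% CO2. Dye: ABD Ca8 no-wash + quencher, 45-90 min RT. Read: 10 s baseline, compound add, 110 s agonist phase; 54-4 EC80 (4uM final), 110 s antagonist phase.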
* = called active by the depositor; i = inactive; ? = inconclusive; nt = no result given; ! = not active in a repeat; [ ] = another dose, or the depositor's remark. An excerpt weighted towards active compounds, which were near 0.93% of everything screened. Unless noted, the call rests on the fitted dose curve; in most records, active means well fitted curve in the direction sought with a large enough effect; inconclusive means small, poorly fitted or top-dose-only effect, or another doubt; inactive means no such curve, though single readings can be large; an effect the other way counts as inactive or inconclusive.

SMILES	TRPML1 blocker	GLP1R cytotox	PTHR1 agonist	TRHR ag	TRHR enhancer	TRPML1 agonist
COc1ccccc1C(=O)NC(=S)NNC(=O)c1sc2ccccc2c1Cl	0.6	9.9%	i	36.3*	2.9	50.9*
COc1ccc(C)cc1NC(=O)C1CCCN(S(=O)(=O)c2ccc3[nH]c(=O)ccc3c2)C1 (centres undefined)	11.9	-18.4%	-2.5%	-1.0	46.8*!	-1.2
CCCCN(C(=O)c1ccc(S(=O)(=O)N(C)C)cc1)c1ccccc1	-11.6	0.1%	i	-0.4	-8.4	81.4*
Cc1ccc(NC(=O)Cn2cc(S(=O)(=O)N3CCCC3)c(S(=O)(=O)N3CCCC3)c2)cc1C	-10.9	-12.0%	-10.1%	3.6	-4.1	-0.5
CC(=O)c1ccc(NC(=O)c2ccc3c(c2)N(Cc2cccc(Cl)c2)C(=O)c2ccccc2S3(=O)=O)cc1	4.7	-7.2%	i	1.3	30.3*	4.5
N#C/C(=C(/O)COC(=O)CSc1ccc(Cl)cc1)c1nc2ccccc2[nH]1	-7.2	8.91µM*	-9.9%	0.9	-5.2	0.2
O=C1C[C@@H](c2ccccc2Cl)N1S(=O)(=O)c1ccccc1[N+](=O)[O-]	14.4	nt	nt	nt	nt	0.6
CC1(C)OC(=O)C(=CNNc2c(Cl)cc(Cl)cc2Cl)C(=O)O1	27.1	-1.5%	-19.9%	-1.4	31.3*	-0.4
COc1ccc(CN(Cc2ccccc2)C(=O)C2CC2)cc1COc1ccc(NC(C)=O)cc1	nt	nt	nt	nt	nt	-0.3
CCOC(=O)c1c(NC(=O)C(NCCN(C)C)c2ccccc2)sc2c1CCCC2 (centres undefined)	-8.1	3.98µM*	i	1.1	0.1	0.0
Cc1nc2c(c(=O)c3ccccc3n2C)c(=O)n1C1CCCCCC1	7.9	-4.6%	-5.4%	32.8*	-5.6	?
CCOC(=O)c1ccc(S(=O)(=O)N2CCN(c3nc(-c4ccccc4)nc4ccccc34)CC2)cc1	nt	nt	nt	nt	nt	-0.7
CC(NCc1ccccc1)C1COc2ccccc2O1 (centres undefined)	-0.1	-4.8%	-5.6%	0.0	31.3*	1.3
Cc1c(CCOC(=O)C23CC4CC(CC(C4)C2)C3)sc[n+]1CC#N	29.3	?	i	0.4	40.6*	0.4
O=C(Cc1ccc(OCc2ccccn2)cc1)NO	nt	nt	nt	nt	nt	-0.4
COc1ccc(Cl)c(Cn2cnc3c(cnn3C(C)(C)C)c2=O)c1F	-11.3	nt	nt	nt	nt	3.0
c1ccc(C2=Nn3c(nnc3-c3n[nH]c4c3CCC4)SC2)cc1	9.2	-17.3%	-16.6%	-0.4	0.9	2.4
COc1ccc(S(=O)(=O)N2CCN(c3nc(-c4ccccc4)nc4ccccc34)CC2)cc1	nt	nt	nt	nt	nt	-0.3
CCC[N+](C)(C)c1ccc(/C=C/c2ccncc2)cc1	nt	nt	nt	nt	nt	16.5
CCn1cnc2c(Nc3ccc(CC(=O)N=C(N)N)cc3)nc(C#N)nc21	nt	nt	nt	-1.3	1.0	nt
CCN1CCc2c(sc(NC(=O)c3ccc(S(=O)(=O)N(C)c4ccccc4)cc3)c2C(=O)NC)C1	0.4	23.3%	-61.7%	47.7*	7.2	60.7*
C1=Cc2ccccc2/C1=C\c1cc[cH-]c1.[Fe+2].c1cc[cH-]c1	nt	nt	nt	nt	nt	-0.7
COc1cccc(CNC(=O)c2cc(=O)[nH]c3ccc(S(=O)(=O)N4CCCC4)cc23)c1	-2.8	-3.3%	-10.3%	-0.2	3.6	-0.8
CC(C)n1c(NCc2ccc(Cl)cc2)nc2ccccc21	-1.2	-9.5%	-19.6%	0.3	39.5*	-1.0
CC(CCn1cccn1)NC(=O)c1cc(COc2ccc(F)cc2F)on1 (centres undefined)	14.1	13.5%	-18.2%	0.1	35.5*	0.7
SMILES	TRPML1 blocker	GLP1R cytotox	PTHR1 agonist	TRHR ag	TRHR enhancer	TRPML1 agonist
COc1ccc(Cl)cc1Nc1ncnc2c1c(-c1ccccc1)cn2-c1ccccc1	-0.1	-11.4%	?	-0.9	-15.6	0.0
O=C1CCN2C=Nc3cccc4ccc1c2c34	-4.7	i	i	136.2*	5.2	?
O=C(O)c1ccccc1-c1ccc(/C=C2\SC(=O)N(c3ccccc3)C2=O)o1	-6.7	-1.3%	-28.8%	2.0	9.6	0.6
C=CCn1c(=O)c(C(=O)OCC)c(O)c2ccccc21	47.7	7.7%	-34.0%	-0.3	5.6	2.9
COc1ccc(CN2CC[C@H]3C=CC[C@@H](C(=O)Nc4ccc(Cl)cc4Cl)[C@H]3C2=O)cc1OC	nt	nt	nt	nt	nt	-0.9
COc1ccc(-n2nc3c(c2NC(=O)C(=O)N2CCN(C)CC2)CSC3)cc1	8.0	-8.8%	-22.1%	0.2	43.2*	0.8
CCCN1CCN(c2ncnc3scc(C4COc5ccccc5O4)c23)CC1 (centres undefined)	34.8	8.0%	?	-0.6	35.9*	1.3
CCOC(=O)C1=NN(C(=O)c2ccc(C)cc2)C(O)(c2ccc(Cl)cc2)C1 (centres undefined)	9.9	3.7%	-18.6%	49.0*	-2.4	?
COc1cc(OC)cc(C(=O)NCC(=O)NCCN2C(=O)S/C(=C\c3ccccc3Cl)C2=O)c1	42.2	5.5%	-25.2%	0.0	4.7	-1.4
Cc1ccc(NC(=O)c2cnn3c2NC(=C2CC2)C=C3C(F)F)cc1	nt	nt	nt	nt	nt	-0.7
O=c1c2cc(F)ccc2sn1-c1ccccc1	17.3	-8.2%	-21.8%	6.5	0.7	4.5
N#C/C(=N\Nc1ccc([N+](=O)[O-])cc1)C(=N)N1CCOCC1	8.7	?	i	0.1	2.9	0.6
Cn1c(=O)n(C)c2cc(NS(=O)(=O)c3ccccc3)c(NCc3ccccc3)cc21	-5.4	-12.1%	-8.9%	-0.1	30.1*	2.6
O=C(COC(=O)c1cnccn1)Nc1ncc(Cl)cc1Cl	-12.7	-6.4%	i	0.4	-2.6	1.6
Cc1cccc(OCCC(=O)NCC(=O)Nc2c(C)cccc2C)c1	-1.7	-8.2%	i	-0.5	31.1*	0.5
Cc1nc([N+](=O)[O-])cn1CC(=O)c1ccc2c(c1)OCCCO2	nt	nt	nt	nt	nt	-0.4
Cc1ccc(C)c(NC(=S)NC(NC(=O)Cc2cccc3ccccc23)C(Cl)(Cl)Cl)c1 (centres undefined)	7.8	6.31µM*	22.8%	1.3	-3.9	0.1
O=C1Nc2ccccc2C1Cc1ccccc1 (centres undefined)	12.1	-18.9%	i	-0.1	0.9	0.2
CN(C1CCS(=O)(=O)C1)S(=O)(=O)c1cccs1 (centres undefined)	10.3	-4.8%	i	0.5	-1.5	0.4
Cc1cc(C)nc(/N=C(\N)Nc2ccc(OCc3ccccc3)cc2)n1	5.4	-27.2%	-15.4%	49.8*	-2.6	81.1*
Cc1csc(NC(=O)CSc2nc3ccccc3c3c2CCCC3)n1	-23.8	6.0%	-4.5%	1.6	35.6*	0.0

Compound activity from PubChem BioAssay.
